Bioassay records as filed in PubChem BioAssay.
The list is not random: actives were taken first. Their share in the collection is about 6%.
D1 antagonist – human D1 dopamine receptor antagonism. activity change, negative = inhibition, % at 10 µM. 3.2% of 360,000 active. P21728. HEK293 TREx D1 cells, calcium flux, dopamine EC80; hits give low values; in the data active = activity change below about -30%; also: % is scaled to controls: 0 for no effect and ±100 for the full control effect
Target sequence (P21728 whole entry, looked up): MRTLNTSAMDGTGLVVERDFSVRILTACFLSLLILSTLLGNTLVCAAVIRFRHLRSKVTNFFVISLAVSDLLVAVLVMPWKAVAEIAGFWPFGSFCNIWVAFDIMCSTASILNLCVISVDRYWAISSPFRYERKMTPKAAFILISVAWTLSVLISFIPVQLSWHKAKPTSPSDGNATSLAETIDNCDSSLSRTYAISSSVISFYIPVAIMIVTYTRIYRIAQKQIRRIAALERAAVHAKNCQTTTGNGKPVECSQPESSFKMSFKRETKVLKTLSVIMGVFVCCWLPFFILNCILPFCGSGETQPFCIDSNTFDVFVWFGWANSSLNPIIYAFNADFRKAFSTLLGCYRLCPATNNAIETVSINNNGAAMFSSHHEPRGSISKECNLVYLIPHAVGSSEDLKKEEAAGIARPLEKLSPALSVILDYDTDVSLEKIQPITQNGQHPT
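Tetracycline-induced HEK293 T-REx cells with force-coupled D1 receptor were loaded with a no-wash calcium dye. Compound was added after a 10 s baseline and read kinetically for 180 s; EC80 dopamine was then added and calcium flux followed another 180 s.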
D1 agonist – human D1 receptor agonism | HEK293 T-REx D1 cells, calcium flux, agonist mode | P21728 | 1% of 360,000 active | activation, % at 2 µM; in the data active = activation above about 30%; also: 0% is about no effect
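Agonism was scored from calcium flux recorded over 180 s (1 read/s) after pintool compound addition, following a 10-cycle baseline. Cells were inducible force-coupled HEK293 TREx D1, plated overnight at 30 C and loaded with no-wash calcium dye.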
D1 PAM – human D1 dopamine receptor positive modulation; P21728; HEK293 TREx D1 cells, calcium flux, dopamine EC20 potentiation; potentiation, % at 10 µM; 0.036% of 360,000 active; AID 504651; in the data active = potentiation above about 30%; also: 0% is about no effect
D3 antag – antagonists of human D3 dopamine receptor | P35462 | 2.5% of 360,000 active | D3R cells, DiscoveRx beta-arrestin luminescence, antagonist mode; hits give low values | max response, negative = inhibition, %; in the data active = max response below about -50%; inconclusive = no clear call, values can overlap the other calls; also: % is scaled to controls: 0 for no effect and ±100 for the full control effect
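Cells plated overnight at 1500 cells/well, then exposed to library compounds with dopamine controls for 90 minutes at 37 degrees C. DiscoveRx reagent added for 30–60 minutes at room temperature; luminescence read, quantitative HTS format.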
DRD3 agonist – D3 dopamine receptor (human) agonism | AID 652048 | max activation, % | 0.58% of 410,000 active | P35462 | D3R DiscoveRx beta-arrestin cells, luminescence, 90 min; in the data active = max activation above about 30%; also: 0% is about no effect
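Agonist-mode cell screen: cells plated at 1500/well and incubated overnight at 37 °C, then exposed to library compounds for 90 min at 37 °C. Detection reagent was added for 30–60 min at room temperature, and luminescence was read.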
* marks the source's active call; other numbers are inactive results; u = inconclusive; x = no result given; ! = a repeat was not active.

SMILES	D1 antagonist	D1 agonist	D1 PAM	D3 antag	DRD3 agonist
O=c1oc2c(F)cc(F)cc2cc1S(=O)(=O)c1ccc(F)cc1	6	69*	-1	x	-3
CCOc1ccccc1NC(=O)NCc1noc2ccc(C)cc12	-16	2	-6	x	-3
O=C(Nc1cccc(C(F)(F)F)c1)c1cc(-c2cccs2)on1	-12	12	-8	-65*	-67
CC(CCN1CCN(c2ccccc2)CC1)c1ccccc1 (stereo not drawn)	-54*	1	-8	-102*	-13
COc1ccc(C2=NCCc3cc(OC)c(OC)cc32)cc1	-61*	3	-12	5	-3
Cc1ccn(-c2ccc(NC(=O)c3cccs3)cc2)n1	-2	3	1	-9	4
CCOC(=O)c1c(C)[nH]c(C(=O)C(C)Cl)c1C (stereo not drawn)	-32*	1	-13	-8	-4
NC(=O)CSc1nnc(-c2cccs2)n1Cc1ccco1	-25	0	-5	6	1
O=C(NCc1ccc(F)cc1)c1nnc(Cc2cccc(F)c2)o1	16	23	1	x	3
COc1cccc(Nc2nc(C(N)c3ccccc3)cs2)n1 (stereo not drawn)	x	x	x	5	2
CC(=O)Oc1ccc(C(=O)Nc2ccc(S(=O)(=O)N3CCOCC3)cc2)cc1	-90*	6	1	-20	-5
Oc1c(CN2CCN(c3ccccn3)CC2)cc(Cl)c2cccnc12	14	1	-6	-128*	-49
CC(=O)N1CCc2cc(C(=O)CN3CCN(c4cccc(Cl)c4)CC3)ccc21	-22	7	-6	-50*	-8
NC(=O)[C@H](Cc1cc2ccccc2s1)NC(=O)[C@@H]1CC2(CC(c3cccc(NC(=O)[C@@H]4CCC(=O)N4)c3)=NO2)CN1C(=O)/C=C/Sc1ccccc1 (stereo partly drawn)	-24	1	0	2	-11
N#C/C(=C\c1ccc(N2CCOCC2)c([N+](=O)[O-])c1)c1nc2ccccc2[nH]1	-26	1	-7	-17	6
COC(=O)c1sccc1NC(=O)Nc1cccc(OC)c1	-1	1	1	0	6
Cc1cc(=O)oc2cc(NC(=O)C(C)N3C(=O)C4CCCCC4C3=O)ccc12 (stereo not drawn)	-43*	2	-3	20	0
O=C(O)c1ccccc1-c1ccccc1C(=O)Nc1ccc(-c2nc3cc(Cl)ccc3o2)cc1	-30*	7	-4	-5	7
O=C1c2ccccc2C(=O)N1CCCCc1cn(C[C@H]2CC[C@@H]([C@@H]3CC[C@H](Cn4cc(CCCCN5C(=O)c6ccccc6C5=O)nn4)O3)O2)nn1	x	x	x	66	51*
CCOc1ccc(-c2cc(-c3nc(-c4ccc(C)cc4)no3)[nH]n2)cc1	0	1	-3	x	-12
Cc1oc(=O)oc1CN1CCN(c2cc3c(cc2F)c(=O)c(C(=O)O)c2n3C(C)S2)CC1 (stereo not drawn)	x	x	x	x	10
O=C1[C@@H]2Cc3c([nH]c4ccccc34)C(c3cccc([N+](=O)[O-])c3)N2C(=O)CN1CCCO (stereo partly drawn)	23	3	-1	-58*	-9
CCCNC(=O)c1cc2c(c(-c3cccc(-c4ccccc4F)c3)n1)[C@H](CCO)N(C(=O)CC1CC1)C2	x	x	x	4	-8
CCCN1C(=O)/C(=C2/C=Cc3ccccc3N2CC)SC1=S	12	4	-3	-26	-9
CC1(C)Oc2ccc(C(=O)NC3CCCC3)cc2N(CC(=O)NC2CCCC2)C1=O	2	4	1	-76*	-5
SMILES	D1 antagonist	D1 agonist	D1 PAM	D3 antag	DRD3 agonist
Cc1ccc(F)cc1-c1cc(C(=O)NCc2cc(C(F)(F)F)cc(C(F)(F)F)c2)[nH]n1	x	x	x	-70*	-13
Oc1c(CN2CCCCC2)cc(COCc2ccccc2)c2cccnc12	0	2	2	-125*	-9
O=C(c1ccc2c(c1)OCO2)C1CCCN(Cc2c(F)ccc(F)c2F)C1 (stereo not drawn)	-29	0	-2	-17	-13
Cc1ccc(OCCn2ccnc2)c(C)c1	14	2	-4	-21	-3
COc1ccccc1NS(=O)(=O)c1cccc(NC(=O)Nc2cccc(Cl)c2)c1	-39*	12	-13	32	-4
COc1ccc(Br)cc1CN(C)CC(=O)Nc1cc(Cl)ccc1Cl	-31*	6	2	34	-1
Cc1cc(C)nc(SC2=CS(=O)(=O)c3ccccc32)n1	-2	1	-5	17	2
O=C(C1CCN(c2ncnc3c2nc2n3CCCCC2)CC1)N1CCN(c2ccccc2F)CC1	-12	4	-2	22	62*!
CCSc1nc2c(c(-c3ccc(C)o3)c1C#N)CCCC2	-2	2	-1	-22	5
CC(C)Oc1ccc(C(=O)N2CCN(c3nc4c(F)cc(F)cc4s3)CC2)cc1	x	-1	-2	x	-10
C[C@H]1CN([C@@H](C)CO)C(=O)CCCn2cc(nn2)CO[C@@H]1CN(C)S(=O)(=O)c1ccc(Oc2ccccc2)cc1	x	x	x	22	-3
CN(C)CCN1CCN(C2CN(C3CCCC3)S(=O)(=O)C2)CC1 (stereo not drawn)	x	x	x	13	0
Cc1ccc(S(=O)(=O)NC(N)=NCCC[C@@H](N)C(=O)Nc2cc(C(F)(F)F)ccc2Cl)cc1	-15	1	1	x	x
N#Cc1c(C(F)(F)F)cc(-c2ccc(Cl)c(Cl)c2)nc1SCCN1CCOCC1	-5	4	-8	-2	-4
O=C(O)c1ccc(/C=N\Nc2ccc(S(=O)(=O)N3CCOCC3)cc2[N+](=O)[O-])cc1	7	2	1	-2	3
CCOc1ccc(NC(=O)c2c(C)oc3nc(C)nc(N4CCOCC4)c23)cc1	7	-1	3	x	-3
COc1ccc(-c2nn(-c3ccccc3)cc2C(=O)O)cc1OC	-22	6	4	5	6
COc1cccc(N2CCN(Cc3nc4ccccc4c(=O)[nH]3)CC2)c1	-62*	2	-2	-1	-9
C=C1C(=O)C2=CC1CCC(=O)C1(C)CCC(OC(C)=O)C(C)(C)C1CC2O (stereo not drawn)	x	x	x	-20	4
CCN(CC)CCNC(=O)c1ccc(NC(=O)c2cn(-c3ccccc3)nc2-c2cccs2)cc1	-81*	14	-11	-11	-7
Cc1cnc(CN(C)C(=O)c2ccc3oc(Cc4ccc(Cl)cc4)nc3c2)[nH]1	-12	8	-13	-57*	-5
Cc1cc(C)cc(N(CCC#N)C(=O)COC(=O)c2ccccc2SCC(=O)N2CCCC2)c1	-34*	6	-2	-3	0
NC(=O)c1c(N)sc2c1CCCC2	-6	2	1	-6	11
CCN1CCOC(=O)C1CC(=O)Nc1cc(C)cc(C)c1 (stereo not drawn)	1	0	-3	x	-5
COCCCNC(=S)N1CCCN(c2nc3cc(C)c(C)cc3cc2C#N)CC1	7	0	-1	2	-3
Cn1c(=O)c2c(nc(Oc3ccccc3)n2Cc2c(Cl)cccc2Cl)n(C)c1=O	-6	-2	0	x	6
CCOC(=O)C1CCN(C(=O)c2ccc3c(c2)sc2nc(-c4ccccc4)cn23)CC1	-5	1	0	x	-1
c1ccc(CCN(Cc2ccccc2)C2CCN(C3CCCC3)CC2)cc1	-9	8	-4	-65*	-17
Cc1ccc(OCC(=O)NC(C)c2ccc(Cl)c(Cl)c2)c([N+](=O)[O-])n1 (stereo not drawn)	-36*	10	-8	-14	-2
